# From PubChem BioAssay AID2796 (The Scripps Research Institute Molecular Screening Center, 2010)
# Screen size: about 320,000 compounds; about 8,000 (2.5%) were called active. No stated cut-off is given here; in the data, active means activation above about 47%; inactive means the rest. Shown is part of a subset that was picked to be rich in actives.
# Molecular target: Aryl hydrocarbon receptor (Homo sapiens) (UniProt P35869)
# Assay: AHR activators, primary screen, cell-based, luminescence, luciferase reporter, human (AID 2796);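 further: 0% = vehicle wells and 100% = reference agonist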
# Conditions: AHR-responsive luciferase reporter cells, at 5 µM, hits give high values
# Aryl hydrocarbon receptor (Homo sapiens), sequence (P35869 whole entry, looked up): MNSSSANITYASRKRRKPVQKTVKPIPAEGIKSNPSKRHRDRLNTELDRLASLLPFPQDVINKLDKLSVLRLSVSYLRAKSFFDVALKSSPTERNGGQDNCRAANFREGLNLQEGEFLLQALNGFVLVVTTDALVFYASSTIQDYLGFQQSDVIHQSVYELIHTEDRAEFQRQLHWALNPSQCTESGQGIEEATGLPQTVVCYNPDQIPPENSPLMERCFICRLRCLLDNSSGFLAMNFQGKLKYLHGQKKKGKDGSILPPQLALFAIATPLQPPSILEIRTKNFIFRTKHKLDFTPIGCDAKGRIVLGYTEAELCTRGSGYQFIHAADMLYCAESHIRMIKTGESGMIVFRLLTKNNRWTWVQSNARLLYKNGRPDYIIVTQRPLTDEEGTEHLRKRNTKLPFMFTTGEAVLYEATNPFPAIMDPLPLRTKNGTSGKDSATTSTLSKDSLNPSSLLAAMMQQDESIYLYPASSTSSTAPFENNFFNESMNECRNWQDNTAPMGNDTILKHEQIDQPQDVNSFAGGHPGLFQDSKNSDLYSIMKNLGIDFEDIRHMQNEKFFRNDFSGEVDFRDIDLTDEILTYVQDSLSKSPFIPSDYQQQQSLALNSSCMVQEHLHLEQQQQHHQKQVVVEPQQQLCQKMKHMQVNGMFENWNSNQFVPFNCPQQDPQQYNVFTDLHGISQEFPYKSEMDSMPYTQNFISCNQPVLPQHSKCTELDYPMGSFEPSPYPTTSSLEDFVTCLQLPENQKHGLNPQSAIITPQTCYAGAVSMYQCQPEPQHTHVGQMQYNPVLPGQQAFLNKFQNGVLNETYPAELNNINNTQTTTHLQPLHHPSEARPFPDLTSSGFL
row,SMILES,activation
1,O=C1CCN(Cc2ccc([N+](=O)[O-])cc2)CCN1[C@H](CO)Cc1ccccc1,0.87% (inactive)
2,CC1CN/C(=C\C(=O)c2ccc(Br)cc2)C(=O)N1 (centres undefined),-14.4% (inactive)
3,COc1cc(NC(=O)c2cc([N+](=O)[O-])ccc2Br)ccc1NC(=O)c1ccco1,-4.72% (inactive)
4,COc1ccc(OC)c(S(=O)(=O)N2CCCC(C(=O)N3CCC(C(N)=O)CC3)C2)c1 (centres undefined),-1.65% (inactive)
5,CCOC(=O)C1CCN(C(=O)COc2cccc3ccccc23)CC1,6.85% (inactive)
6,COC(=O)c1[nH]c2ccc(Br)cc2c1NC(=O)Oc1ccccc1,48.5% (active)
7,CCC(=O)/C=C1\Sc2ccccc2N1CC,47.6% (active)
8,O=c1oc2c(Cl)cc(Cl)cc2cc1-c1nnc(Nc2ccccc2F)s1,10.5% (inactive)
9,CN(C(=O)Cn1nnc(-c2ccc(F)cc2)n1)C1CCS(=O)(=O)C1 (centres undefined),-0.41% (inactive)
10,COC(=O)c1ccccc1NC(=O)CSc1ccccn1,0.37% (inactive)
11,Nc1cccc(CCc2nc3ccccc3[nH]2)c1,6.68% (inactive)
12,C=CC[C@@H](Cc1ccc(F)cc1)C(=O)OC[C@H]1CCCN1C(=O)[C@H](CC=C)CC(=O)N(CCO)Cc1ccccc1,-1.59% (inactive)
13,CCOC(=O)N1CCC(N2Cc3cccc(C(=O)Nc4ccc(S(=O)(=O)N(CC)CC)cc4)c3C2=O)CC1,-1.91% (inactive)
14,Cc1ccc(NC(=O)COC(=O)CNC(=O)c2ccc(Cl)cc2Cl)cc1S(=O)(=O)N1CCOCC1,-1.57% (inactive)
15,Cc1c(C(=O)Nc2cccc(Cl)c2)cn2c(nc3ccccc32)c1C#N,7.03% (inactive)
16,Cc1ncoc1C(=O)NCCC(c1ccccc1)c1ccccc1,2.07% (inactive)
17,CCNC(=O)c1cnn(-c2ccccc2)c1-c1ccccc1,0.69% (inactive)
18,CC(Sc1nc2cc(Cl)ccc2s1)C(=O)Nc1ccc2c(c1)OCO2 (centres undefined),65.3% (active)
19,CCC(=O)NC(=S)Nc1ccc(NC(=O)c2ccco2)c(Cl)c1,84.6% (active)
20,Cc1ccc(/C=C(\C#N)C(=O)Nc2cccc3ncccc23)o1,7% (inactive)
21,CC(Nc1nc(C(F)(F)F)nc2ccccc12)c1cccs1 (centres undefined),0.19% (inactive)
22,COCC1CCCN(Cc2cn[nH]c2-c2cc3ccccc3o2)C1 (centres undefined),4.44% (inactive)

row,SMILES,activation
1,CCCCC[C@@H]1C=C(C(=O)O)[C@H](c2ccc(C#N)cc2)N1S(=O)(=O)c1ccc(C)cc1,-1.14% (inactive)
2,COc1ccccc1N1CCN(C(=O)C2Cc3ccccc3CN2C(=O)c2ccco2)CC1 (centres undefined),1.25% (inactive)
3,C/C(=N\Nc1nc2ccccc2[nH]1)c1cccs1,43.1% (inactive)
4,O=c1[nH]c(N2CCOCC2)nc2ccccc12,2.44% (inactive)
5,CS(=O)(=O)c1ccc2nc(NC(=O)c3ccc(Cl)nc3)sc2c1,-5.2% (inactive)
6,COc1ccccc1NC(=O)c1c(Br)cnn1C,57.9% (active)
7,CCN(CC)C(=O)c1sc2nc(-c3ccccc3)ccc2c1N,76.4% (active)
8,O=C(Nc1nnc(-c2ccccc2)o1)c1cccc(S(=O)(=O)N2CCOCC2)c1,2.09% (inactive)
9,CCOc1ccc(Nc2oc(Cc3ccccc3)nc2C#N)cc1,58.1% (active)
10,O=[N+]([O-])c1ccc2oc(-c3cccc(O)c3)nc2c1,78% (active)
11,COc1ccc(NS(=O)(=O)c2ccc(NC(=O)c3ccc(N(C)S(C)(=O)=O)cc3)cc2)cc1,-0.42% (inactive)
12,CC1CC(=O)Nc2ccccc2N1C(=O)COc1ccc2cc(Br)ccc2c1 (centres undefined),2.14% (inactive)
13,CCOc1ccc(NC(=O)[C@H](C)NC(=O)C2CC(=O)N(c3ccc(OC)cc3)C2)cc1 (some centres undefined),1.62% (inactive)
14,CCCCNC(=O)Nc1c(C)cc(SC#N)cc1C,3.18% (inactive)
15,Cc1nnc(NC(=O)/C=C/c2ccco2)s1,120% (active)
16,CCCOc1ccc(Cl)cc1Nc1nc(NCCO)nc(N2CCCC2)n1,12.8% (inactive)
17,CCNC(=S)N1CCN(S(=O)(=O)c2ccc(Cl)s2)CC1,-1.16% (inactive)
18,CC(C)OC(=O)CN1C(=O)C(=O)c2ccccc21,101% (active)
19,O=C(Cc1ccc(F)cc1)N/N=C/c1ccc2c(c1)OCO2,42% (inactive)
20,O=C(c1ccc(Cl)cc1)n1cnc2ccccc21,-0.68% (inactive)
21,CCOC(=O)c1nc(Nc2ccc(C(=O)OC)cc2)c2ccccc2n1,1.95% (inactive)
22,O=S(=O)(Nc1ccc(O)c2ccccc12)c1ccc(OC(F)(F)F)cc1,33.7% (inactive)

row,SMILES,activation
1,Cc1cccc(NC(=O)c2cc(N3C(=O)CCC3=O)ccc2Cl)n1,-0.56% (inactive)
2,Cc1ccc(NC(=O)NCC(c2cccnc2)N2CCOCC2)cc1 (centres undefined),3.2% (inactive)
3,CCc1ccc2nc3sc(C(=O)Nc4nnc(CC)s4)c(N)c3cc2c1,0.59% (inactive)
4,COc1nc(NCc2ccc(Cl)cc2)nc(OC)n1,-1.92% (inactive)
5,O=C(c1ccncc1)N1CCN(c2ccc3ccccc3n2)CC1,-0.88% (inactive)
6,C/C(=N\NC(=O)c1ccc2ccccc2c1)c1cccnc1,32.5% (inactive)
7,COc1ccc(-n2nc(C(=O)NCC(=O)N3CCN(c4ccccc4OC)CC3)c3ccccc3c2=O)c(OC)c1,3.01% (inactive)
8,O=C(N/N=C/c1c(Cl)[nH]c2ccccc12)c1sc2ccccc2c1Cl,74.3% (active)
9,Cc1ccc2nc(SCC(=O)NC3CCCC3)[nH]c2c1,42.2% (inactive)
10,COc1cc(/C=N\NC(=O)c2nonc2N)c(OC)cc1Br,15.2% (inactive)
11,Cc1noc(C)c1CSCC(=O)Nc1nc2ccc(Oc3ccccc3)cc2s1,17.8% (inactive)
12,CCOCC(=O)Nc1cc(OC)c(Cl)cc1OC,19.9% (inactive)
13,NC(=O)c1cc2ccccc2o/c1=N/NC(=O)c1cccc(F)c1,52.6% (active)
14,CC(C)CNC(=O)C(=O)NCc1ccccc1,-0.83% (inactive)
15,CC1(C)Oc2ccc(C(=O)N3CCOCC3)cc2N(CC(=O)Nc2ccccc2)C1=O,1.48% (inactive)
16,COc1ccccc1NC(=O)C1=C(C)NC2=C(C(=O)CCC2)C1c1ccc(C)o1 (centres undefined),102% (active)
17,Cc1ccnc(N2CCCC(C(=O)NC3CC3)C2)n1 (centres undefined),1.42% (inactive)
18,COCCN(Cc1cc2cc3c(cc2nc1Cl)OCO3)C(=O)c1cccc(C)c1,11.9% (inactive)
19,O=C(NC1CC1)C1=C[C@H](c2c[nH]c3ccccc23)C[C@H](OCc2ccc(CO)cc2)O1,135% (active)
20,CC1(C)CC(=O)C=C(c2ccc3ncccc3c2)C1,8.47% (inactive)
